Assay results reported in PubChem BioAssay (Tox21).
Records with an inconclusive call do not appear. The source made the active and inactive calls. The call rests on the fitted dose curve.

Assay: qHTS assay for small molecule agonists of the p53 signaling pathway - cell viability (AID 651633);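 further: p53RE-bla HCT reporter cells with a stable beta-lactamase p53 reporter; nearly all actives have a fitted effect of over 30% in size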
Settings: p53RE-bla HCT-116 viability, ATP luminescence, 16 h; series mostly up to 83.3 µM
Source text: National Center for Advancing Translational Sciences [NCATS]
NIH Chemical Genomics Center [NCGC]
U.S. Environmental Protection Agency [EPA]
National Institutes of Environmental Health Sciences [NIEHS]
National Toxicology Program [NTP]
U.S. Food and Drug Administration [FDA]
p53, a tumor suppressor protein, is activated following cellular insult, including DNA damage and other cellular stresses. The activation of p53 regulates cell fate by inducing DNA repair, cell cycle arrest, apoptosis, or cellular senescence. The activation of p53, therefore, is a good indicator of DNA damage and other cellular stresses. […] The activation of the reporter gene under culture conditions can be detected by fluorescence intensity. This cell line was used to screen the Tox21 compound library in a 1536-well plate format and to identify agonists that activate the p53 signaling pathway.
Tox21 Assay Protocol Summary:
The p53RE-bla cells were dispensed at 4,000 cells/5 ul/well in 1536-well black wall/clear bottom plates using a Multidrop dispenser. After the assay plates were incubated at a 37 C/5% CO2 incubator for 5 hours, 23 nL of compounds dissolved in DMSO, positive controls or DMSO only was transferred to the assay plate by a pin tool. The plates were incubated at 37 C for 16 hours. After 1 uL of LiveBLAzerTM B/G FRET substrate was added using a Flying Reagent Dispenser, the plates were incubated at room temperature for 2 hours, and fluorescence intensity was measured by an Envision plate reader.
For cell viability readout that measures cytotoxicity, 4 ul/well of CellTiter-Glo reagent was added into the assay plates using a Flying Reagent Dispenser. After 30 min incubation at room temperature, the luminescence intensity in the plates was measured using a ViewLux plate reader.

SMILES	outcome
C=C(C)C(=O)OCCCCCCOC(=O)C(=C)C	inactive
CCCCC(CC)C(=O)OC(C)C (stereo not given)	inactive
Cc1ccccc1C	inactive
CCCCOC(=O)C(C)OC(=O)CCC (stereo not given)	inactive
CCCO	inactive
C=C[C@@H](C)CCC=C(C)C	inactive
CNCc1ccccc1	inactive
Nc1ccc(S(=O)(=O)Nc2ccccn2)cc1	inactive
C=C(C)C(=O)OC	inactive
CC(C)COC(=O)COc1ccc(Cl)cc1Cl	inactive
Cc1nc2ccccc2c(=O)o1	inactive
C=CC(C)(O)CC/C=C(\C)CC (stereo not given)	inactive
O=C(c1ccc2c(c1)C(=O)OC2=O)c1ccc2c(c1)C(=O)OC2=O	inactive
O=c1[nH]c(=O)c2[nH]c(=O)[nH]c2[nH]1	inactive
CN=C(NC#N)NCCSCc1csc(N=C(N)N)n1	inactive
Cc1c(C(C)C)c(=O)n(-c2ccccc2)n1C	inactive
Cc1ccccc1C(=O)N1CC/C(=N\OS(=O)(=O)O)c2ccc(Cl)cc21	inactive
CCCCCCCCCCCCC	inactive
O=c1cc(O)c(Cl)c[nH]1	inactive
c1ccc(CNc2ncnc3nc[nH]c23)cc1	inactive

SMILES	outcome
C[N+](C)(C)CC(O)CCl (stereo not given)	inactive
O=C1c2ccccc2-c2ccccc21	inactive
O=C(Nc1cccc(C2=NCCN2)c1)Nc1cccc(C2=NCCN2)c1	inactive
CC1=CC[C@H](CC=O)C1(C)C	inactive
O=[Si]=O	inactive
O=C(O)c1ccccc1C(=O)OCc1ccccc1	inactive
NC(=O)C1(N2CCCCC2)CCN(CCCC(=O)c2ccc(F)cc2)CC1	inactive
O=C(Oc1ccccc1C(=O)O)c1ccccc1O	inactive
CCCCOC(=O)[C@@H](C)Oc1ccc(Oc2ccc(C(F)(F)F)cn2)cc1	inactive
CC(C)C(=O)c1ccccc1	inactive
CCOc1ccc(NC(=O)OC(C)C)cc1OCC	inactive
C=C(C)[C@@H]1CC[C@@H](C)C[C@@H]1O	inactive
CCC1COC(=O)O1 (stereo not given)	inactive
N#CCCOCCOCCC#N	inactive
O=C1OC(=O)c2cc(Oc3ccc4c(c3)C(=O)OC4=O)ccc21	inactive
O=C1OC(=O)c2ccccc21	inactive
COCC(=O)Nc1c(I)c(C(=O)NCC(O)CO)c(I)c(C(=O)N(C)CC(O)CO)c1I (stereo not given)	inactive
C=CCOc1c(Br)cc(Br)cc1Br	inactive
SCCSCCS	inactive
NCCc1ccn[nH]1	inactive
